Test results published in PubChem BioAssay (Tox21).
Results filed as inconclusive are left out. The source made the active and inactive calls. Unless noted, calls follow the shape of the full dose curve.

Columns and labels:
[1] = Nuclear factor erythroid 2-related factor 2/antioxidant responsive element (Nrf2/ARE) small molecule agonists: qHTS cell viability counter screen in human keratinocytes (AID 1919968; active = well fitted curve in the direction sought with a large enough effect in the repeat runs; an effect the other way counts as inactive or inconclusive; also: nearly all actives have a fitted effect of over 55% in size; also: potency is read from the fitted curve at half-maximal effect)
Procedure, shortened: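 Stably transfected HaCaT (KeratinoSens), 1,500/well. Test agents in DMSO were applied for 23 h, 37 C/5% CO2. CellTiter-Fluor was incubated 1 h before the fluorescence read.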

[2] = Nuclear factor erythroid 2-related factor 2/antioxidant responsive element (Nrf2/ARE) small molecule agonists: luciferase reporter gene qHTS assay in human keratinocytes (AID 1919969); also: nearly all actives have a fitted effect of over 35% in size; also: potency is read from the fitted curve at half-maximal effect
[3] = target: Gonadotropin-releasing hormone receptor (Homo sapiens) (UniProt P30968); experiment: Human gonadotropin-releasing hormone receptor (GnRHR) small molecule agonists, calcium flux assay in GnRHR-HEK293 cells (AID 1920063); also: nearly all actives have a fitted effect of over 35% in size
Procedure, shortened: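 Stable human GnRHR HEK293 line. 18 h plating, then calcium dye for 1 h at 37 C. Agonist-mode compound addition from DMSO stocks; fluorescence monitored 3 min.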

[4] = target: KiSS-1 receptor (Homo sapiens) (UniProt Q969F8); experiment: Human kisspeptin (KISS1R) small molecule agonists, calcium flux assay in KISS1R-HEK293 cells (AID 1920064; active = well fitted curve in the direction sought with a large enough effect in the repeat runs; an effect the other way counts as inactive or inconclusive)
Procedure, shortened: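 After overnight (18 h) culture at 37 C/5% CO2, human KISS1R-HEK293 cells received calcium dye for 1 h, then test compound; emission at 540 nm (excitation 480 nm) was tracked for 3 min.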

[5] = G protein-coupled receptor (GPCR) small molecule agonists, calcium flux assay: HEK293 wild type cell line counter screen (AID 1920065)
Procedure, shortened: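 Following 18 h incubation at 37 C/5% CO2, plates got calcium dye for 1 h; compounds, ATP or DMSO were then pinned in and fluorescence followed kinetically (480/540 nm).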

[6] = p53 small molecule agonists, cell-based qHTS assay: qHTS cell viability counter screen (AID 1963581); also: nearly all actives have a fitted effect of over 45% in size
Procedure, shortened: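 qHTS counter screen: 16 h compound exposure at 37 C of p53RE-bla HCT-116 cells (4,000 per well, seeded 5 h prior), cell viability by ATP luminescence.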

[7] = p53 small molecule agonists, cell-based qHTS assay (AID 1963582; active = well fitted activation curve with a large enough effect in the signal ratio in the repeat runs, not every such curve was filed as active; the % refers to the signal ratio)
Procedure, shortened: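 Measured: fluorescence from cleaved LiveBLAzer substrate. System: p53RE-bla cells, 16 h compound treatment at 37 C, 2 h substrate step at room temperature.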

[8] = target: 5-hydroxytryptamine receptor 2A (Homo sapiens) (UniProt P28223); experiment: 5-hydroxytryptamine receptor 2A (HTR2A) small molecule antagonists, cell-based qHTS assay (AID 1963586); also: nearly all actives have a fitted effect of over 45% in size
Procedure, shortened: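 CHO cells stably expressing human HTR2A were plated for 18 h at 37 C, then loaded with calcium dye for 1 h. Compounds were preincubated 5 min at room temperature before DOI (4 nM solution) was added. Kinetic fluorescence was read for 3 min.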

[9] = target: 5-hydroxytryptamine receptor 2A (Homo sapiens) (UniProt P28223); experiment: 5-hydroxytryptamine receptor 2A (HTR2A) small molecule agonists, cell-based qHTS assay (AID 1963587); also: nearly all actives have a fitted effect of over 30% in size
Procedure, shortened: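 HTR2A-CHO cells, plated 18 h at 37 C/5% CO2, dye-loaded 1 h at 37 C; compounds in DMSO added by pin tool (agonist mode). Intracellular calcium flux read as kinetic fluorescence on FDSS over 2 min at 1 s intervals.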

[10] = target: Muscarinic acetylcholine receptor M1 (Homo sapiens) (UniProt P11229); experiment: Cholinergic receptor muscarinic 1 (CHRM1) small molecule antagonists, cell-based qHTS assay (AID 1963588); also: nearly all actives have a fitted effect of over 40% in size
Procedure, shortened: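 Compounds were tested at 15 concentrations in three independent runs. Dye-loaded CHRM1-CHO cells were exposed 5 min at room temperature before stimulation by acetylcholine added at 50nM. Intracellular calcium was read kinetically on FDSS for 3 min.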

[11] = target: Muscarinic acetylcholine receptor M1 (Homo sapiens) (UniProt P11229); experiment: Cholinergic receptor muscarinic 1 (CHRM1) small molecule agonists, cell-based qHTS assay (AID 1963589); also: nearly all actives have a fitted effect of over 35% in size
Procedure, shortened: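 Kinetic fluorescence (1 s intervals) of calcium-sensitive dye in human M1 CHO cells after compound addition; cells pre-incubated 18 h at 37 C/5% CO2 and dye-loaded 1 h.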

[12] = target: Beta-2 adrenergic receptor (Homo sapiens) (UniProt P07550); experiment: Adrenergic beta2 receptor (ADRB2) small molecule antagonists, cell-based qHTS assay (AID 1963592); also: series mostly up to about 92 µM; nearly all actives have a fitted effect of over 50% in size
Procedure, shortened: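 Assay format: CHO-ADRB2 cells, 18-20hr seeding at 37C/5% CO2, then compound plus 1nM isoproterenol agonist mix for 0.5hr RT. Homogeneous time-resolved fluorescence cAMP detection after 1hr, expressed as 665/615 nm ratio.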

[13] = target: Beta-2 adrenergic receptor (Homo sapiens) (UniProt P07550); experiment: Adrenergic beta2 receptor (ADRB2) small molecule agonists, cell-based qHTS assay (AID 1963593);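 also: CHO cells stably overexpressing human ADRB2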
Procedure, shortened: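 CHO cells stably over-expressing ADRB2 were plated overnight at 37C, then dosed with compounds plus a stimulation mix containing 100uM IBMX and 25uM Ro-20-1724 for 0.5hr at room temperature. cAMP was measured by HTRF competition, 1hr.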

[14] = target: D(2) dopamine receptor (Homo sapiens) (UniProt P14416); experiment: Dopamine D2 receptor (DRD2) small molecule agonists, cell-based qHTS assay (AID 1963594); also: nearly all actives have a fitted effect of over 35% in size
Procedure, shortened: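 HEK293 cells stably expressing DRD2 were cultured 24 h at 37 C, then given Ro20-1724 (0.1 mM final) and compounds for 10 min at room temperature. NKH477 (200nM) was then added for 30 min. cAMP was read by HTRF.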

[15] = target: D(2) dopamine receptor (Homo sapiens) (UniProt P14416); experiment: Dopamine D2 receptor (DRD2) small molecule antagonists, cell-based qHTS assay (AID 1963595; active = well fitted inhibition curve with a large enough effect in the signal ratio in the repeat runs, with a control signal flat; the % refers to the signal ratio; also: potency is read from the fitted curve at half-maximal effect)
Procedure, shortened: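 Stable D2 receptor HEK293 line, 24 h after seeding. Compound preincubated 10 min, then quinpirole (12 nM) with forskolin analogue NKH477 (200 nM), 30 min, room temperature. Detection by time-resolved FRET of cAMP.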

[16] = p53 small molecule agonists, cell-based qHTS assay with human liver microsomes: qHTS cell viability counter screen (AID 1963579); also: nearly all actives have a fitted effect of over 45% in size
Procedure, shortened: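 Luminescent CellTiter-Glo read-out, 30 min at room temperature, gauged cytotoxicity in p53RE-bla cells exposed 16 h at 37 C to DMSO-dissolved compounds with metabolic activation by human liver microsomes and NADPH, each 0.5 mg/mL final.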

[17] = p53 small molecule agonists, cell-based qHTS assay with rat liver microsomes: qHTS cell viability counter screen (AID 1963580); also: nearly all actives have a fitted effect of over 45% in size
Procedure, shortened: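 Counter screen for cytotoxicity under metabolic activation: rat liver microsomes and NADPH, 0.5 mg/mL final each, added with compounds to p53RE-bla HCT-116 cells; 16 h at 37 C, then ATP luminescence read.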

[18] = cAMP Responsive Elements (CRE) small molecule agonists, cell-based qHTS assay (AID 1963590)
Procedure, shortened: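 Test agents in DMSO were incubated 3 h at 37 C/5% CO2 with CRE-bla HEK 293T cells seeded 18 h earlier; LiveBLAzer B/G FRET substrate was added and read after 2 h at room temperature.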

[19] = cAMP Responsive Elements (CRE) small molecule antagonists, cell-based qHTS assay (AID 1963591; active = well fitted inhibition curve with a large enough effect in the signal ratio in the repeat runs, not every such curve was filed as active; the % refers to the signal ratio)
Procedure, shortened: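 Reporter line CRE-bla HEK 293T in dialyzed-FBS DMEM; cells preincubated 18 h, treated 3 h with compound plus NKH477 (0.25 uM final); LiveBLAzer FRET, 2 h RT.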

[20] = p53 small molecule agonists, cell-based qHTS assay with rat liver microsomes (AID 1963578)
Procedure, shortened: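 Rat liver microsome activation: microsomes 0.5 mg/mL, NADPH 0.5 mg/mL final; p53RE-bla cells, 16 h 37 C; LiveBLAzer readout, 2 h RT dark.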

Measured: Potency

Chain of Muscarinic acetylcholine receptor M1 (Homo sapiens) (P11229 whole entry, looked up): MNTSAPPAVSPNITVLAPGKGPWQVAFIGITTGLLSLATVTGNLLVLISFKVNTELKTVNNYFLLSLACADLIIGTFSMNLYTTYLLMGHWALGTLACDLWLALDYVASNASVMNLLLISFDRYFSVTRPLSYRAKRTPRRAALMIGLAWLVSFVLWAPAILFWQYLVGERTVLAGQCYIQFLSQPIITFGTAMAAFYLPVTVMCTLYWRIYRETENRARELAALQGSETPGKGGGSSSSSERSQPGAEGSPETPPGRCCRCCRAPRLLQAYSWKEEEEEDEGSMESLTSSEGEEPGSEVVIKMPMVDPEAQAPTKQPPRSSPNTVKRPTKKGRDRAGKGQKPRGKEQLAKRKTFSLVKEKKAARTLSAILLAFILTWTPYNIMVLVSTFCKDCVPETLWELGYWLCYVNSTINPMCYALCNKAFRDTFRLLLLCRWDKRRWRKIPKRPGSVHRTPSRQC
Chain of 5-hydroxytryptamine receptor 2A (Homo sapiens) (P28223 whole entry, looked up): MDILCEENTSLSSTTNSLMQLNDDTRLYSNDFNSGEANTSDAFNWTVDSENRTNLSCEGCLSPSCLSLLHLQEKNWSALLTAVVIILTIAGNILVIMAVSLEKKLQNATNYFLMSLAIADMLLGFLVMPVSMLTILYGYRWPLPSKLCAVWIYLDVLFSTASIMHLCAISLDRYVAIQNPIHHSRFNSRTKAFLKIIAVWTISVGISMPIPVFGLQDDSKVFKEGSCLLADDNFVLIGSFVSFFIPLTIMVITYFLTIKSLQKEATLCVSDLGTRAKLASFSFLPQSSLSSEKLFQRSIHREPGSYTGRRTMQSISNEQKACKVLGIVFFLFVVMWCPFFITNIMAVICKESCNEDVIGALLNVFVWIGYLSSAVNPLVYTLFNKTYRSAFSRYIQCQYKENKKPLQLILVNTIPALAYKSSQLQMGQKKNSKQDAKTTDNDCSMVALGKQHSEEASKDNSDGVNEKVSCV
Chain of Gonadotropin-releasing hormone receptor (Homo sapiens) (P30968 whole entry, looked up): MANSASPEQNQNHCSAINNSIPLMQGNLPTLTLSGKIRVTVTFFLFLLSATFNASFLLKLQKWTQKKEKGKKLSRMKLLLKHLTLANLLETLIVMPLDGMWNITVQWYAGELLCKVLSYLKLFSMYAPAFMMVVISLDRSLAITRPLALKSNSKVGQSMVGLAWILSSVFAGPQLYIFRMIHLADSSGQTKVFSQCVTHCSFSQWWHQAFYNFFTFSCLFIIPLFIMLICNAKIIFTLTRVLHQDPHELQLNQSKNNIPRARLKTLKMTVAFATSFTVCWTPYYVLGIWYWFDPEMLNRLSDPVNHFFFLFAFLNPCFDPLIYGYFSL
Chain of D(2) dopamine receptor (Homo sapiens) (P14416 whole entry, looked up): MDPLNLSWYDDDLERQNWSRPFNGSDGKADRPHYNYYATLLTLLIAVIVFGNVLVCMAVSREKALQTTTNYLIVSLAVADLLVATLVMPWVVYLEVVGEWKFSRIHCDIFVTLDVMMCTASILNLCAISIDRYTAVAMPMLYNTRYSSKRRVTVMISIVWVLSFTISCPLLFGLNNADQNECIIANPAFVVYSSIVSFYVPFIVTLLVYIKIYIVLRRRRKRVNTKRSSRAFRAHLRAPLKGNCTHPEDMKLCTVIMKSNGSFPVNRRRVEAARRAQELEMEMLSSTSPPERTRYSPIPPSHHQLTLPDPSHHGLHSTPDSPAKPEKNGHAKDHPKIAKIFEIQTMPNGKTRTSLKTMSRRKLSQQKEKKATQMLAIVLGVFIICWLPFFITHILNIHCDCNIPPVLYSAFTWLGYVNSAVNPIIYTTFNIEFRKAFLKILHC
Chain of Beta-2 adrenergic receptor (Homo sapiens) (P07550 whole entry, looked up): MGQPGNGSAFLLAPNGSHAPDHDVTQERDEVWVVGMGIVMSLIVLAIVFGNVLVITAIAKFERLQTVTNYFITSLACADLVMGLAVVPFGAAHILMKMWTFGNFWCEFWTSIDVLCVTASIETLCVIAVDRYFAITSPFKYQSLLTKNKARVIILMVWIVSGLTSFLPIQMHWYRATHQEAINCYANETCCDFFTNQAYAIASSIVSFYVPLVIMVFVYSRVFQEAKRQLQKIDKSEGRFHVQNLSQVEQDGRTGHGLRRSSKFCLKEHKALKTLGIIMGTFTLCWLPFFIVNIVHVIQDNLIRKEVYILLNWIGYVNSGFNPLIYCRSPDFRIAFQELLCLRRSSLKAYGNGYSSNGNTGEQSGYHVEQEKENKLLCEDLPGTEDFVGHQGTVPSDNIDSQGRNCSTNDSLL
Chain of KiSS-1 receptor (Homo sapiens) (Q969F8 whole entry, looked up): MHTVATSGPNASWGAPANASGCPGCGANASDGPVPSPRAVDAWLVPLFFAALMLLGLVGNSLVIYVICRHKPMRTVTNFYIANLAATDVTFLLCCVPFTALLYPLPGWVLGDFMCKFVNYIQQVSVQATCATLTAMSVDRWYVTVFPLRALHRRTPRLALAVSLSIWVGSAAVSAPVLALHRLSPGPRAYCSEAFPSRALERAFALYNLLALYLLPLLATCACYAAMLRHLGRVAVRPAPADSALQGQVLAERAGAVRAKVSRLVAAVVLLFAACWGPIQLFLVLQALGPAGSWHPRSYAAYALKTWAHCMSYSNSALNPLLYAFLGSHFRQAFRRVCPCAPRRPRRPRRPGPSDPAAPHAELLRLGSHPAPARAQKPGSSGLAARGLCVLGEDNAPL

Cc1ccc(O)c(C(=O)c2ccccc2)c1
not listed: [16] | [17] | [18] | [19] | [20]
inactive: all other assays above

COCCOC(=O)CC#N
not listed: [8] | [14] | [20]
inactive: all other assays above

COc1nccnc1CC(C)C
not listed: [13] | [15] | [20]
inactive: all other assays above

c1csc(SSc2cccs2)c1
active: [1] 15.4 µM | [2] 6.11 µM
not listed: [17] | [20]
inactive: all other assays above

CCCCOC(=O)c1ccccc1
inactive: all assays above

COC(=O)C1=C(C)NC(C)=C(C(=O)OCCc2ccc(N3CCN(C(c4ccccc4)c4ccccc4)CC3)cc2)C1c1cccc([N+](=O)[O-])c1 (stereo not drawn)
inactive: all assays above

CCc1c(C)[nH]c2c1C(=O)C(CN1CCOCC1)CC2 (stereo not drawn)
active: [15] 0.75 µM
not listed: [8] | [12] | [13] | [20]
inactive: all other assays above
